HT1080-NT tox: kills 2HG-producing HT-1080-NT fibrosarcoma cells. 1.6% of 360,000 active. Potency, µM (titrated, usually from 46.1 µM), most hits filed as cytotoxic. HT-1080-NT fibrosarcoma viability, CellTiter-Glo ATP luminescence, 48 h;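 further: NT is the 2HG producing partner of a matched IDH1 knockdown line; nearly all actives have a fitted effect of over 55% in size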
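HT-1080-NT fibrosarcoma cells (2HG-overproducing), 750 cells/well in RPMI with 5% FBS, dosed after 2 h and incubated 48 h at 37C. CellTiter-Glo luminescence normalized to DMSO and no-cell wells; concentration-response curves fitted and classed.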
HT1080 IDH1KD tx: HT-1080 IDH1 knockdown cell toxicity (counter line); HT-1080 IDH1 knockdown viability, ATP luminescence, 48 h; Potency, µM (highest dose often 46.1 µM), actives largely listed as cytotoxic; 2% of 360,000 active
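HT-1080-IDH1KD cells (IDH1 knocked down), 750/well in RPMI with 5% FBS, treated with compound 48 h at 37 degrees C. Viability by CellTiter-Glo luminescence, normalised to DMSO and no-cell wells; concentration-response curves classed.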
DT40 TDP1 no CPT: qHTS for Inhibitors of human tyrosyl-DNA phosphodiesterase 1 (TDP1): qHTS in cells in absence of CPT; AID 686978, 2013; DT40 Tdp1-/- hTDP1 cells, no CPT, ATP luminescence, 48 h; 15% of 420,000 active; Potency, µM (series often up to 46.2 µM), actives largely listed as inhibitors; further: nearly all actives have a fitted effect of over 55% in size
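Growth of hTDP1-complemented DT40 Tdp1-knockout cells is measured by ATP luminescence after at least 48 hr compound exposure at 37 °C, with DMSO substituting for the 20 nM CPT used in the parallel screen.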
DT40 TDP1 CPT: growth inhibition of DT40 Tdp1-/-;hTDP1 cells with camptothecin (screen for TDP1 inhibitors); chicken DT40 Tdp1-/-;hTDP1 cells + 20 nM CPT, ATP luminescence, 48 h; Potency, µM (titrated, usually from 46.2 µM), hits mostly inhibitors; 12% of 420,000 active; AID 686979; further: nearly all actives have a fitted effect of over 55% in size
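Chicken DT40 Tdp1-/- cells complemented with human TDP1, 400 cells/well, exposed to compounds plus 20 nM camptothecin for at least 48 h at 37 C; viability read as ATP content by CellTiter-Glo luminescence.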
IL-1B inflam inh: inflammasome signaling inhibition, IL-1 beta readout | THP-1 LPS/ATP IL-1B secretion, AlphaLISA, 16 h; hits give low values | activity change, % at 57.5 µM | 4.7% of 360,000 active | AID 743279; in the data active means activity change below about -50%; inconclusive means mostly about -30% to -49%
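THP-1 cells pretreated 1 hr with compounds (up to 57.5 uM final), then stimulated with LPS (250 ng/mL final) plus ATP (1.25 mM final); secreted IL-1B measured by AlphaLISA after 16 hr, decreased signal indicating inhibition.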
Numbers stand for hits; - = inactive; ? = inconclusive; . = no result shown. Shown are actives, neighbours in structure and some others; about 19% of the full set was active somewhere. Unless noted, the call rests on the fitted dose curve; in most records, active means well fitted curve in the direction sought with a large enough effect; inconclusive means small, poorly fitted or top-dose-only effect, or another doubt; inactive means no such curve, though single readings can be large; an effect the other way counts as inactive or inconclusive.

SMILES	HT1080-NT tox	HT1080 IDH1KD tx	DT40 TDP1 no CPT	DT40 TDP1 CPT	IL-1B inflam inh
CC(C)(C)c1nnc(N/N=C/c2ccccc2O)n(N)c1=O	?	?	1.03µM	0.651µM	-
c1ccc(Nc2nc(NCCN3CCOCC3)nc(Nc3ccccc3)n2)cc1	?	?	?	?	-
NC(c1csc(Nc2ncccn2)n1)C1CCCCC1 (configuration not stated)	-	-	?	?	?
Nc1nc(Nc2ccccc2)nc(NC2CCCCC2)c1[N+](=O)[O-]	?	?	?	13µM	-87.6
O=C(NCc1ccncc1)C1Cc2c(-c3ccc4c(c3)OCO4)ccnc2O1 (configuration not stated)	?	?	13µM	?	-
Cc1ccc(NC(=O)C(=O)NCCc2c[nH]c3ccccc23)cc1C	-	?	-	-	-
CCc1nn(C(CC)C(=O)NCc2ccc(OC)c(OC)c2)c(=O)c2cc3oc(C)cc3n12 (configuration not stated)	.	.	9.2µM	16µM	.
COc1ccc(CCN2C(=O)C3C4CC(C5C(C(=O)O)=NOC45)C3C2=O)cc1OC (configuration not stated)	-	-	-	-	-
COc1ccc(-n2nnc3c(SCC(=O)N4CCCc5ccccc54)ncnc32)cc1	?	-	-	-	-
Cc1ccc(Nc2nc(N)c([N+](=O)[O-])c(NCc3ccco3)n2)cc1C	-	?	?	25.9µM	-71.4
CCOC(=O)c1cccc(NC(=O)c2cc3c(-c4cccc(OC)c4)nn(C)c3s2)c1	.	.	16µM	16µM	.
CC(C)(CO)NC(=S)NCc1ccco1	-	-	-	-	-
Cc1ccc(CNCc2cccn2-c2nnc(N3CCCC3)s2)cc1	.	.	16µM	?	.
COc1ccc(N2CCN(CCC(=O)c3ccc4ccccc4c3)CC2)cc1	?	?	15µM	18µM	?
Cn1nc2c3cc(F)ccc3n(Cc3ccc(F)cc3)cc-2c1=O	-	-	?	-	-
CCOC(=O)c1c(Nc2ccccc2OCCOC)n[nH]c1C	-	-	-	?	?
Cc1cnc(C(=O)N2CCCC(C(=O)c3ccc(C(C)(C)C)cc3)C2)cn1 (configuration not stated)	-	-	23.1µM	?	-
CCN(CCNCC(O)COCc1ccc(Cl)cc1)c1cccc(C)c1 (configuration not stated)	16µM	?	?	?	.
COc1ccc(NC(=O)c2cc3c(=O)n4ccccc4nc3n2C)cc1OC	-	-	?	?	-
CCN(CC)c1ccc(C=C(c2nnnn2-c2ccccc2)c2nnnn2-c2ccccc2)cc1	-	-	10µM	?	-
CC(=C/c1ccccc1)/C=N/NC(=O)c1cnccn1	-	-	-	-	-
O=C(Nc1ccc2nn(-c3ccccc3)nc2c1)c1cccnc1	-	-	16µM	?	?
CC1(C(=O)Nc2cccc(C#N)c2)CCN1C(=O)c1ccccc1CCc1ccccc1 (configuration not stated)	-	-	23.1µM	?	-
Cc1c(CCOC(=O)C23CC4CC(CC(C4)C2)C3)sc[n+]1Cc1ccccc1	-	-	10µM	?	-

Screening data: PubChem, National Center for Advancing Translational Sciences (NCATS)
